In paper PMC9838217, “Structure of SALL4 zinc finger domain reveals link between AT-rich DNA binding and Okihiro syndrome”:
Residue numbers refer to the chain shown, from its start.

Experiments:
Assay in all cases: HT-SELEX; high values mean tight binding
Conditions in all cases: protein: recombinant; vector His6-GST; dsDNA, one strand shown
[1] = molecular target: T1, SALL4 ZFC4 WT (HT-SELEX) (Mus musculus, UniProt Q8BX22 870-940)
T1 sequence: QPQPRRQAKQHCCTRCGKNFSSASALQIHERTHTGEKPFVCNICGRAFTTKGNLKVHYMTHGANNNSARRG
How it was run: (§1)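 Each canonical k-mer's binding signal is its read fraction expressed as fold change over the initial random library. Reads came from MiSeq sequencing, scanned for 6-mers, after up to 6 triplicate cycles in which purified recombinant mouse SALL4 zinc finger cluster 4 (residues 870–940, 1 µg) bound library DNA (1.5 µg first cycle, 200 ng later) in 100 µl of 10 mM Tris–HCl pH 7.5, 50 mM NaCl, poly(dI-dC), DTT for 10 min at room temperature. Complexes were then Ni2+ bead-captured, washed, PCR-amplified and reselected.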

[2] = molecular target: T2, SALL4 ZFC4 R900W (HT-SELEX) (Mus musculus, UniProt Q8BX22 870-940, R900W)
T2 sequence: T1 sequence with R31W
How it was run: as §1

[3] = molecular target: T3, SALL4 ZFC4 G921D (HT-SELEX) (Mus musculus, UniProt Q8BX22 870-940, G921D)
T3 sequence: T1 sequence with G52D
How it was run: as §1

| Sequence | binding signal [1] [fold-change vs cycle 0] | binding signal [2] [fold-change vs cycle 0] | binding signal [3] [fold-change vs cycle 0] |
| --- | --- | --- | --- |
| TAACGA | 1.27 ± 0.0588 | 1.31 ± 0.0864 | 1.26 ± 0.0862 |
| ATCTGA | 1.33 ± 0.0639 | 1.39 ± 0.0686 | 1.35 ± 0.119 |
| AGAATC | 1.3 ± 0.1 | 1.47 ± 0.0816 | 1.41 ± 0.128 |
| TACCCA | 0.781 ± 0.0395 | 0.882 ± 0.0184 | 0.886 ± 0.035 |
| ACATCT | 1.34 ± 0.0364 | 1.46 ± 0.0394 | 1.4 ± 0.0574 |
| CTGTCA | 0.753 ± 0.03 | 0.862 ± 0.0445 | 0.932 ± 0.0438 |
| ATTTTA | 3.12 ± 0.229 | 2.24 ± 0.131 | 1.98 ± 0.2 |
| CACATG | 0.752 ± 0.0217 | 0.8671 ± 0.00649 | 0.925 ± 0.0436 |
| CGTAAA | 1 ± 0.0348 | 1.08 ± 0.0147 | 1.05 ± 0.0379 |
| GTGATA | 1.42 ± 0.0582 | 1.47 ± 0.0649 | 1.39 ± 0.0928 |
| GACTAA | 1.21 ± 0.0577 | 1.39 ± 0.093 | 1.3 ± 0.0798 |
| ACTTGG | 0.787 ± 0.0269 | 0.907 ± 0.0234 | 0.936 ± 0.0313 |
| GGGAAA | 0.693 ± 0.0334 | 0.767 ± 0.0294 | 0.812 ± 0.0285 |
| TAACTA | 2.23 ± 0.0839 | 2.06 ± 0.126 | 1.82 ± 0.187 |
| AACTAC | 1.27 ± 0.0931 | 1.37 ± 0.099 | 1.32 ± 0.108 |
| CGAATA | 1.1 ± 0.0554 | 1.13 ± 0.0519 | 1.14 ± 0.0398 |
| CCAACG | 0.347 ± 0.0246 | 0.388 ± 0.0249 | 0.505 ± 0.0781 |
| ATTTGA | 1.85 ± 0.0312 | 1.79 ± 0.0613 | 1.65 ± 0.0905 |
| ACAGAC | 0.687 ± 0.0257 | 0.791 ± 0.00124 | 0.865 ± 0.0133 |
| CAACCC | 0.417 ± 0.0301 | 0.488 ± 0.0225 | 0.582 ± 0.0463 |

| Sequence | binding signal [1] [fold-change vs cycle 0] | binding signal [2] [fold-change vs cycle 0] | binding signal [3] [fold-change vs cycle 0] |
| --- | --- | --- | --- |
| GGATGA | 0.897 ± 0.0305 | 1.01 ± 0.0334 | 1.02 ± 0.0224 |
| TGCACA | 0.529 ± 0.0293 | 0.586 ± 0.0273 | 0.698 ± 0.0457 |
| GGGTAC | 0.482 ± 0.0239 | 0.556 ± 0.011 | 0.641 ± 0.0594 |
| ACAGAA | 1.26 ± 0.036 | 1.37 ± 0.0837 | 1.3 ± 0.0881 |
| GAATCC | 0.85 ± 0.00926 | 0.935 ± 0.0194 | 0.989 ± 0.0139 |
| AAAACA | 1.61 ± 0.0773 | 1.67 ± 0.055 | 1.55 ± 0.0435 |
| CCAAAA | 0.9105 ± 0.0059 | 0.953 ± 0.0119 | 0.997 ± 0.0429 |
| CAGGGA | 0.492 ± 0.0092 | 0.57 ± 0.0327 | 0.629 ± 0.0495 |
| AAACGT | 1.02 ± 0.0198 | 1.17 ± 0.0143 | 1.14 ± 0.0434 |
| ACCCTA | 0.864 ± 0.0329 | 0.973 ± 0.0359 | 0.982 ± 0.053 |
| AGGTGC | 0.324 ± 0.00829 | 0.389 ± 0.0132 | 0.519 ± 0.0738 |
| ATGGTG | 0.792 ± 0.0243 | 0.882 ± 0.0384 | 0.941 ± 0.0443 |
| GGAACC | 0.444 ± 0.034 | 0.539 ± 0.0289 | 0.622 ± 0.0467 |
| CACACC | 0.375 ± 0.0351 | 0.468 ± 0.0362 | 0.561 ± 0.0498 |
| CTCTCA | 0.878 ± 0.0209 | 0.992 ± 0.023 | 1.04 ± 0.0372 |
| AACATG | 1.25 ± 0.0212 | 1.38 ± 0.0255 | 1.32 ± 0.0877 |
| ATGAAA | 2.91 ± 0.152 | 1.98 ± 0.0876 | 1.79 ± 0.147 |
| GGGTTA | 0.864 ± 0.0423 | 0.939 ± 0.0501 | 0.958 ± 0.0312 |
| AGACAT | 1.29 ± 0.0778 | 1.45 ± 0.0615 | 1.37 ± 0.0528 |
| CCATAG | 0.841 ± 0.0326 | 0.91 ± 0.0505 | 0.94 ± 0.039 |

| Sequence | binding signal [1] [fold-change vs cycle 0] | binding signal [2] [fold-change vs cycle 0] | binding signal [3] [fold-change vs cycle 0] |
| --- | --- | --- | --- |
| CTCCAA | 0.746 ± 0.0518 | 0.878 ± 0.04 | 0.924 ± 0.0231 |
| AGACAA | 1.15 ± 0.0323 | 1.28 ± 0.0792 | 1.26 ± 0.0604 |
| AAGAGA | 1.45 ± 0.0335 | 1.67 ± 0.0544 | 1.48 ± 0.103 |
| GGACTA | 0.732 ± 0.0464 | 0.855 ± 0.0609 | 0.897 ± 0.0585 |
| ACTACG | 0.659 ± 0.026 | 0.728 ± 0.025 | 0.821 ± 0.0676 |
| AATCCC | 0.882 ± 0.0212 | 0.932 ± 0.0228 | 0.963 ± 0.0176 |
| AGATAT | 2.61 ± 0.24 | 2.08 ± 0.11 | 1.86 ± 0.213 |
| ACTAAA | 1.81 ± 0.0352 | 1.9 ± 0.121 | 1.69 ± 0.128 |
| CAATTA | 1.91 ± 0.128 | 1.83 ± 0.147 | 1.71 ± 0.164 |
| CACGAC | 0.303 ± 0.0099 | 0.381 ± 0.0158 | 0.501 ± 0.0536 |
| GATGAA | 1.45 ± 0.0431 | 1.54 ± 0.0399 | 1.43 ± 0.0787 |
| ATGTAC | 1.295 ± 0.0117 | 1.38 ± 0.0189 | 1.32 ± 0.0512 |
| CTCACC | 0.488 ± 0.0202 | 0.56 ± 0.0155 | 0.677 ± 0.0522 |
| AGAAAC | 1.21 ± 0.0656 | 1.36 ± 0.0395 | 1.31 ± 0.0847 |
| ATGCGA | 0.525 ± 0.0387 | 0.556 ± 0.0155 | 0.689 ± 0.0646 |
| TCCAGA | 0.807 ± 0.0459 | 0.894 ± 0.029 | 0.927 ± 0.0563 |
| ACGGAA | 0.706 ± 0.0319 | 0.803 ± 0.0284 | 0.868 ± 0.0441 |
| CCCAAA | 0.588 ± 0.013 | 0.653 ± 0.0116 | 0.729 ± 0.0699 |
| ACCCCA | 0.468 ± 0.0336 | 0.525 ± 0.0104 | 0.602 ± 0.0476 |
| AACCAT | 1.38 ± 0.0512 | 1.42 ± 0.0463 | 1.41 ± 0.0967 |
